According to PubChem BioAssay:
A number with no mark means an inactive call. For some of these results: Measured potencies and affinities stand elsewhere. The source made the active and inactive calls. Unless noted, how the calls were made is not given here.

Key:
[1] = antimalarial activity against Dd2 strain (AID 2302;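 active means growth inhibition above 50% at the single 2 µM test dose, taken to imply half-maximal potency below 2 µM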;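 further: 0% = DMSO untreated growth and 100% = chloroquine plus artemisinin killed control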); conditions: P. falciparum Dd2 in RBCs, LDH growth readout, 72 h; at 2 µM; stronger effect = higher value
[2] = human hepatoma cell viability loss – ATP luminescence, cytotoxicity control for P. falciparum antimalarial project, primary screen (AID 2303;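 active means inhibition above 50%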;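 further: 0% = DMSO wells and 100% = digitonin-killed cells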); conditions: HepG2 viability, 24-48 h, at 10 µM, stronger effect = higher value
[3] = molecular target: L-lactate dehydrogenase (Plasmodium falciparum (isolate CDC / Honduras)) (UniProt Q27743); assay: PfLDH activity inhibition – cell lysate, 3D7 strain, counter-screen for P. falciparum growth inhibition project (AID 2304);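 further: 0% = vehicle and 100% = reference inhibitor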; conditions: P. falciparum 3D7 crude extract, LDH APAD/NBT absorbance; at 2 µM; stronger effect = higher value
L-lactate dehydrogenase (Plasmodium falciparum (isolate CDC / Honduras)), sequence (Q27743 whole entry, looked up): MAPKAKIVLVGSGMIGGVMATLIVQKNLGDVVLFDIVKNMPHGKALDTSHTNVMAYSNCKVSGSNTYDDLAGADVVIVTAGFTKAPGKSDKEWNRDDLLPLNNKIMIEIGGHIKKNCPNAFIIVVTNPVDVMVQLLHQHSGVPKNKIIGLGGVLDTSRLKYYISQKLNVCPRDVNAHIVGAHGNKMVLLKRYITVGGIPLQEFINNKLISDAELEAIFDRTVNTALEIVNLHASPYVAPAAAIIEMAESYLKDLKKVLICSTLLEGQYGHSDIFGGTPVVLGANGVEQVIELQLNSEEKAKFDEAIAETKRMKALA

[4] = inhibition of 3D7 malaria parasite growth – strain 3D7 (AID 2306);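 further: 0% = DMSO wells and 100% = chloroquine plus artemisinin control wells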; conditions: P. falciparum 3D7 erythrocytic growth, LDH absorbance, 72 h; at 2 µM; stronger effect = higher value
[5] = molecular target: Calcium-dependent protein kinase 1 (Plasmodium falciparum (isolate 3D7)) (UniProt P62344); assay: PfCDPK1 kinase inhibitors, biochemical, TCAMS library (AID 1159585; cut-off not given, nearly all actives have IC50 up to about 0.98 µM;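 further: inhibitors leave more ATP so luminescence rises with inhibition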); conditions: recombinant PfCDPK1, Kinase-Glo ATP depletion luminescence
Calcium-dependent protein kinase 1 (Plasmodium falciparum (isolate 3D7)), sequence (P62344 whole entry, looked up): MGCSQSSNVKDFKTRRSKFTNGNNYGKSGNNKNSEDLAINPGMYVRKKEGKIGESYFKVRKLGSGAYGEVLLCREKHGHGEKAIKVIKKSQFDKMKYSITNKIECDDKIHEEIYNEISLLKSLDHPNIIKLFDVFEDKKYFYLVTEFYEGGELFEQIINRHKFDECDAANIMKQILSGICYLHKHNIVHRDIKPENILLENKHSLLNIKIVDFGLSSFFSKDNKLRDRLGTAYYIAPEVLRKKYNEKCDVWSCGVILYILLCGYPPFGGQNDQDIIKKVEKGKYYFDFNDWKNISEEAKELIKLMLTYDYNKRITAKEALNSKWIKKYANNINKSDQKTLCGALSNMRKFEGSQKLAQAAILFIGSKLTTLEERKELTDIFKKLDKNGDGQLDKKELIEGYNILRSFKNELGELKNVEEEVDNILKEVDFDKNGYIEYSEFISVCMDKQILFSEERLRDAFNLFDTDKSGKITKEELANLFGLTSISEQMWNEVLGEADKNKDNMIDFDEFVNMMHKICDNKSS

[6] = molecular target: Plasmodium falciparum protein kinase 6 (PK6, PF3D7_1337100) (UniProt Q8IDW1); assay: PfPK6 kinase inhibitors, biochemical, TCAMS library (AID 1159586); conditions: recombinant PfPK6, Kinase-Glo ATP depletion luminescence
Plasmodium falciparum protein kinase 6 (PK6, PF3D7_1337100), sequence (Q8IDW1 1-305): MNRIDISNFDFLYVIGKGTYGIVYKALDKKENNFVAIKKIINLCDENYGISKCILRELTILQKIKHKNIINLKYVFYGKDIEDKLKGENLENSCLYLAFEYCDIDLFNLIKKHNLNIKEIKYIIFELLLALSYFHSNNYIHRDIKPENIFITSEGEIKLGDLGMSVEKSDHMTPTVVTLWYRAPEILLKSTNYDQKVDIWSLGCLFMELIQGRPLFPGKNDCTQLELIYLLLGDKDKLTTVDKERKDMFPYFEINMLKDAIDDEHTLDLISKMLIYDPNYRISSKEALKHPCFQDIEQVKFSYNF

[7] = molecular target: Protein kinase 7 (PK7), Plasmodium falciparum 3D7 (PF3D7_0213400) (UniProt Q7YTF7); assay: inhibition of Plasmodium PK7 catalytic activity – biochemical, TCAMS antimalarial set, Kinase-Glo luminescence (AID 1159587); conditions: recombinant PfPK7, Kinase-Glo ATP depletion luminescence
Protein kinase 7 (PK7), Plasmodium falciparum 3D7 (PF3D7_0213400), sequence (Q7YTF7 1-343): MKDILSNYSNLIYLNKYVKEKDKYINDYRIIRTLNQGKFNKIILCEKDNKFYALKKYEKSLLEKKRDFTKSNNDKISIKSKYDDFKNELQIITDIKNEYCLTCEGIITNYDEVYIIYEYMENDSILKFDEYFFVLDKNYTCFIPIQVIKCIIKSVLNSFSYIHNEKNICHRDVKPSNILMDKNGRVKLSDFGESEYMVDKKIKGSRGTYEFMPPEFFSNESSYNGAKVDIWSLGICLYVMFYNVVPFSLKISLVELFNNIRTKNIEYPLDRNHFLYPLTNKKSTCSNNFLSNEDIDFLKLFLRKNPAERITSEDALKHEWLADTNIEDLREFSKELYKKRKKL

[8] = molecular target: Calcium-dependent protein kinase 4 (Plasmodium falciparum (isolate 3D7)) (UniProt Q8IBS5); assay: PfCDPK4 kinase inhibitors, biochemical, TCAMS library (AID 1159588; cut-off not given, nearly all actives have IC50 up to about 0.91 µM); conditions: recombinant PfCDPK4, Kinase-Glo ATP depletion luminescence
Calcium-dependent protein kinase 4 (Plasmodium falciparum (isolate 3D7)), sequence (Q8IBS5 whole entry, looked up): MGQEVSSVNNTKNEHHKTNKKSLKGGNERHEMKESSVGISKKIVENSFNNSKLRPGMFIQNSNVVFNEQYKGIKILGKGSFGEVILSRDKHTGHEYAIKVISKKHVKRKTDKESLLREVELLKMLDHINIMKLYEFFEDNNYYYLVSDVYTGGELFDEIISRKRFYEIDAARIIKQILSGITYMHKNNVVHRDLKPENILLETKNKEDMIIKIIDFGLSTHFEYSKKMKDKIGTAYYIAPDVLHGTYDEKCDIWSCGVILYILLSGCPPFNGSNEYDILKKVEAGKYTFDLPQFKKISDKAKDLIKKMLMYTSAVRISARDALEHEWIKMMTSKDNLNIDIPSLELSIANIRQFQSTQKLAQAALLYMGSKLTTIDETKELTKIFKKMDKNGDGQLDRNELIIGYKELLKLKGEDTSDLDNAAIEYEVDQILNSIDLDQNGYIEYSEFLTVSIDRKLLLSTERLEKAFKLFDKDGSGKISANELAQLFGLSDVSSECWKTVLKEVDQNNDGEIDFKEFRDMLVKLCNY

Row | SMILES | growth inhibition [1] | inhibition [2] | inhibition [3] [%] | growth inhibition [4] | outcome [5] | outcome [6] | outcome [7] | outcome [8]
1 | CC1c2cccc(O)c2CCN1CCc1ccc(Cl)c(Cl)c1 (stereo not drawn) | 99% (active) | 18% | -1 | 102% (active) | inactive | inactive | inactive | inactive
2 | CS(=O)(=O)N1CC2(CCN(CCC(NC(=O)/C=C/c3ccccc3)c3ccc(Cl)c(Cl)c3)CC2)c2ccccc21 (stereo not drawn) | 55% (active) | 18% | 2 | 97% (active) | inactive | inactive | inactive | inactive
3 | Cc1cc(Cl)ccc1OC(C)C(=O)N1CCc2ccccc21 (stereo not drawn) | 78% (active) | 8% | -2 | 94% (active) | inactive | inactive | inactive | inactive
4 | O=C(CC1SC(N2N=C(c3cccs3)CC2c2ccccc2)=NC1=O)Nc1ccc(Cl)cc1 (stereo not drawn) | 88% (active) | 18% | 2 | 83% (active) | inactive | inactive | inactive | inactive
5 | O=C(NCCCN1CCC(N2CCCCC2)CC1)C1=Cc2cc(Br)ccc2OC1 | 19% | 26% | -1 | 100% (active) | inactive | inactive | inactive | inactive
6 | O=C(/C=C/c1ccc(C(F)(F)F)cc1)NCCCCCN1CCN(C(=O)Nc2ccc(Cl)cc2)CC1 | -4% | 37% | -8 | 88% (active) | inactive | inactive | inactive | inactive
7 | O=C(CCc1cccnc1)Nc1ccc(-c2cccc(-c3nc4ccc(F)cc4[nH]3)c2)cc1 | 9% | 67% (active) | 2 | 86% (active) | inactive | inactive | inactive | inactive
8 | Cc1ccc(C2CC(c3cccs3)=NN2C(=O)c2ccc(Br)o2)cc1 (stereo not drawn) | 69% (active) | 11% | 0 | 99% (active) | inactive | inactive | inactive | inactive
9 | Clc1ccc(Nc2nc(Nc3ccc(Cl)c(Cl)c3)nc(Sc3nc4ccccc4[nH]3)n2)cc1Cl | 100% (active) | 10% | 1 | 99% (active) | inactive | inactive | inactive | inactive
10 | CCN(CCCN1CCCCC1)c1cc(C)nc(Nc2cccc(C(F)(F)F)c2)n1 | 88% (active) | 25% | 5 | 102% (active) | inactive | inactive | inactive | inactive
11 | Cc1cc(Nc2ccccc2)nc(Nc2ccccc2C)n1 | 27% | 8% | 5 | 85% (active) | inactive | inactive | inactive | inactive
12 | O=C(/C=C/c1ccc(Cl)cc1)NCCCCCN1CCN(C(=O)C=Cc2ccc(Cl)c(Cl)c2)CC1 | 0% | 30% | 5 | 92% (active) | inactive | inactive | inactive | inactive
13 | COC(=O)Nc1nc2cc3c(cc2s1)OCCO3 | -1% | -12% | 1 | 99% (active) | inactive | inactive | inactive | inactive
14 | NC(N)=NN=Cc1c2ccc(Cl)cc2c(Cl)c2ccc(Cl)cc12 | 90% (active) | 28% | 0 | 100% (active) | inactive | inactive | inactive | inactive
15 | COc1cc(CN=C(Nc2ccc(-c3ccccc3)cc2)Nc2ccc(C#N)cc2O)cc(OC)c1 | 64% (active) | -4% | 5 | 95% (active) | inactive | inactive | inactive | inactive
16 | COc1c(C2CCN(CCCCNC(=O)c3oc(-c4ccc(Cl)cc4)cc3CO)CC2)ccc2c1CCCC2 | 95% (active) | 80% (active) | 4 | 102% (active) | inactive | inactive | inactive | inactive
17 | COc1cc2c(cc1S(=O)(=O)c1ccc(NC(=O)c3ccc4ccccc4c3)cc1)CCN(C)CC2 | 28% | 2% | -4 | 99% (active) | inactive | inactive | inactive | inactive
18 | COc1cc(CNC[C@@H](O)[C@H](Cc2ccccc2)NC(=O)c2cc(OC(C)C)cc(N3CCCS3(=O)=O)c2)cc(OC)c1 | 72% (active) | -1% | 0 | 97% (active) | inactive | inactive | inactive | inactive
19 | COc1ccc(NC(=O)[C@H](Cc2ccccc2)Nc2cc(C)nc(NCCc3ccccn3)n2)cc1 | 39% | -7% | -3 | 99% (active) | inactive | inactive | inactive | inactive
20 | COc1ccnc(NCCCNCc2cn(S(=O)(=O)c3ccccc3)c3ccccc23)c1 | 18% | 57% (active) | -2 | 99% (active) | inactive | inactive | inactive | inactive
21 | CCC(CC)n1c(C)cc2c3c(N)nc(N)nc3ccc21 | 95% (active) | 61% (active) | 1 | 95% (active) | inactive | inactive | inactive | inactive

Row | SMILES | growth inhibition [1] | inhibition [2] | inhibition [3] [%] | growth inhibition [4] | outcome [5] | outcome [6] | outcome [7] | outcome [8]
22 | O=C(/C=C/c1ccc(-c2nc3ccc(Cl)cc3[nH]2)cc1)NC1CCN(Cc2ccccc2)CC1 | 92% (active) | 3% | 0 | 100% (active) | inactive | inactive | inactive | inactive
23 | Cc1cc(NCCc2ccc(O)cc2)nc(NCC(c2ccccc2)c2ccccc2)n1 | 77% (active) | 22% | 1 | 102% (active) | inactive | inactive | inactive | inactive
24 | CS(=O)(=O)N1CC2(CCN(CCC(NC(=O)NCc3ccc(Cl)c(Cl)c3)c3ccc(Cl)c(Cl)c3)CC2)c2ccccc21 (stereo not drawn) | 59% (active) | 19% | -8 | 89% (active) | inactive | inactive | inactive | inactive
25 | CCC(Cc1cnc2nc(N)nc(N)c2n1)c1ccc(C(=O)N[C@@H](CCC(=O)O)C(=O)O)cc1 (stereo partly drawn) | 98% (active) | 64% (active) | -2 | 93% (active) | inactive | inactive | inactive | inactive
26 | Cc1cccc(OCCCCON2C(N)=NC(N)=NC2(C)C)c1C | 95% (active) | 65% (active) | -3 | 97% (active) | inactive | inactive | inactive | inactive
27 | Cc1cccc(C)c1CNc1ccnc2cc(C#N)ccc12 | 99% (active) | 20% | -1 | 100% (active) | inactive | inactive | inactive | inactive
28 | Cc1ccc(Nc2nc(C)cc(NC3CC3)n2)cc1 | 15% | -4% | 5 | 97% (active) | inactive | inactive | inactive | inactive
29 | O=C(Nc1ccc(F)c(F)c1)c1ccc(CN2CCCN(Cc3cccc(O)c3)CC2)cc1 | 57% (active) | 43% | -1 | 92% (active) | inactive | inactive | inactive | inactive
30 | Cc1cnc(Nc2cccc(CCN3CCOCC3)c2)nc1NC(C)C | 76% (active) | 53% (active) | 1 | 97% (active) | inactive | inactive | inactive | inactive
31 | COc1ccccc1N1CCN(Cc2c(O)ccc3cc(Br)ccc23)CC1 | 75% (active) | 8% | 2 | 89% (active) | inactive | inactive | inactive | inactive
32 | COc1ccc2ncc(C#N)c(CCN3CCC(NCc4ccc5c(n4)NC(=O)CS5)CC3)c2n1 | 17% | 9% | -1 | 89% (active) | inactive | inactive | inactive | inactive
33 | COc1ccc(-c2ccc(NC(=O)c3cccc(C#N)c3)cc2)cc1CN(C)C | 10% | 11% | 0 | 103% (active) | inactive | inactive | inactive | inactive
34 | O=C(NC1CCN(Cc2ccccc2)CC1)c1ccc(-c2nc3cc(Cl)c(F)cc3[nH]2)s1 | 99% (active) | 28% | 3 | 101% (active) | inactive | inactive | inactive | inactive
35 | CCCCCc1cc(OC(C)=O)c2c(c1)OC(C)(C)C=C2C1=CCN(Cc2ccccc2)CC1 | 88% (active) | 14% | -3 | 97% (active) | inactive | inactive | inactive | inactive
36 | CS(=O)(=O)N(c1ccccc1)c1cc(C(=O)N[C@@H](Cc2ccccc2)[C@H](O)CNC2CCCCC2)cc(N2CCCC2=O)c1 | 97% (active) | 8% | -3 | 100% (active) | inactive | inactive | inactive | inactive
37 | Cn1nccc1C(=O)NCCNCc1ccc(-c2ccc(-c3nc4ccccc4[nH]3)s2)cc1 | 97% (active) | 23% | -9 | 101% (active) | inactive | inactive | inactive | inactive
38 | COc1ccc2[nH]cc(C3CCN(CCCCCNC(=O)c4ccc(-c5ccccc5)cc4)CC3)c2c1 | 16% | 50% (active) | -8 | 96% (active) | inactive | inactive | inactive | inactive
39 | Cc1cc(N[C@@H](CC(C)C)C(=O)NCCc2ccccc2)nc(NCC2CCCCC2)n1 | 65% (active) | 19% | -1 | 97% (active) | inactive | inactive | inactive | inactive
40 | Cc1ccc(C(=O)Nc2cc(S(=O)(=O)N3CCCC3)ccc2OCC(F)(F)F)cc1 | 3% | -2% | 3 | 93% (active) | inactive | inactive | inactive | inactive
41 | CCOc1ccc(N2CCN(CCCCNC(=O)c3ccc(NC(=O)c4ccc(Cl)cc4)cc3)CC2)c(OCC)c1 | 65% (active) | 36% | 2 | 102% (active) | inactive | inactive | inactive | inactive
